# Measurements from paper PMC7862700, “An all-to-all approach to the identification of sequence-specific readers for epigenetic DNA modifications on cytosine”.
# Columns and labels:
# Assay in all cases: DAPPL (digital affinity profiling via proximity ligation, sequencing); 10 mM Tris-HCl pH 7.5, 50 mM NaCl, 1 mM DTT, 4% glycerol, room temperature, 30 min; GST-TFs on glutathione beads, 16-mer random dsDNA library, 0.1% formaldehyde crosslink after washing; high values mean tight binding
# FLI1 = biological target: T1, FLI1 (Homo sapiens, UniProt Q01543 1-452); conditions: protein: recombinant; tags: N-terminal GST; dsDNA, one strand shown
# T1 sequence: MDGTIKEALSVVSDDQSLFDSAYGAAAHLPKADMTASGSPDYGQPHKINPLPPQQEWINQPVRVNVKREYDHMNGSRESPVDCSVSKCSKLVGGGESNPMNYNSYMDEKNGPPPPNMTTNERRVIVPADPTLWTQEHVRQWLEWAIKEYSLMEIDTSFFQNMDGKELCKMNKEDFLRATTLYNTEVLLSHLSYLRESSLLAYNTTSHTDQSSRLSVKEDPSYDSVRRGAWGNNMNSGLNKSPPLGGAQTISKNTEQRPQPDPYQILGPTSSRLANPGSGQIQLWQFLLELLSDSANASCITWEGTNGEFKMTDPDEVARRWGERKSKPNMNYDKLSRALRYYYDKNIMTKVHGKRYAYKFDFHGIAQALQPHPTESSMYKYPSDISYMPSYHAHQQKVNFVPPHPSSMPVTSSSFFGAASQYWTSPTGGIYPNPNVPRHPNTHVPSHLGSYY
# How it was run: (§1)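 A tag-only sample was pooled with DNA-barcoded human transcription factors that had been expressed in yeast as GST fusions and captured on glutathione beads. The pools were incubated for 30 min at room temperature with 200 nmole of a random double-stranded 16-mer DNA library in Tris/NaCl/DTT/glycerol buffer, then washed, crosslinked with 0.1% formaldehyde, proximity-ligated (BsaI/T4 ligase, 1 h, 37 °C), PCR-amplified and sequenced on an Illumina NextSeq500. Binding signal is each hexamer's read frequency for a factor divided by its frequency for the tag-only sample.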
# ELK1 = biological target: T2, ELK1 (Homo sapiens, UniProt P19419 1-428); conditions: protein: recombinant; tags: N-terminal GST; dsDNA, one strand shown
# T2 sequence: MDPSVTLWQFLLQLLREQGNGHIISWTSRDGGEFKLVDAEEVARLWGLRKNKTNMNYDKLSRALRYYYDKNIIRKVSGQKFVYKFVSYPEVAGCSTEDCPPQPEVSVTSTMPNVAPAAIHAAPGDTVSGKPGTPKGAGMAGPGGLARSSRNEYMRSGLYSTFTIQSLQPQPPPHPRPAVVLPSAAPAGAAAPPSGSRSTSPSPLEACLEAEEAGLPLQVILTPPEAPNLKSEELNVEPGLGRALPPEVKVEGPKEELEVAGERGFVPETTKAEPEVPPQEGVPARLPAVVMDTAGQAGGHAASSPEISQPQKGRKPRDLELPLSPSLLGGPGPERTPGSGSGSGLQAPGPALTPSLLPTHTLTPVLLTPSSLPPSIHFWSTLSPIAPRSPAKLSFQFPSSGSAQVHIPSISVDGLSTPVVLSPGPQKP
# How it was run: as §1
# GABPA = biological target: T3, GABPA (Homo sapiens, UniProt Q06546 1-454); conditions: protein: recombinant; tags: N-terminal GST; dsDNA, one strand shown
# T3 sequence: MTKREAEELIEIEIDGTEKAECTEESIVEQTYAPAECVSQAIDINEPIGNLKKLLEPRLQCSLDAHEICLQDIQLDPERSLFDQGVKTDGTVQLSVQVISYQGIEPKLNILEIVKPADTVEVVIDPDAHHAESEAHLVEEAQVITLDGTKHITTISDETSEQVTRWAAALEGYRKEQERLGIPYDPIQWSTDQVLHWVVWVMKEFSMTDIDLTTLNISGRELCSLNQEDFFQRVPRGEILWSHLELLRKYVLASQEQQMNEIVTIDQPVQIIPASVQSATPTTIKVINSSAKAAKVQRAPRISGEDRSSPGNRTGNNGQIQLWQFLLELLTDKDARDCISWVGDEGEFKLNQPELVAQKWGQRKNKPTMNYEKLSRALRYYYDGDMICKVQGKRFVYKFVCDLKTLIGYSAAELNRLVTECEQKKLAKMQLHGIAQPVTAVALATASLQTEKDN
# How it was run: as §1
# ERG = biological target: T4, ERG (Homo sapiens, UniProt P11308 1-479); conditions: protein: recombinant; tags: N-terminal GST; dsDNA, one strand shown
# T4 sequence: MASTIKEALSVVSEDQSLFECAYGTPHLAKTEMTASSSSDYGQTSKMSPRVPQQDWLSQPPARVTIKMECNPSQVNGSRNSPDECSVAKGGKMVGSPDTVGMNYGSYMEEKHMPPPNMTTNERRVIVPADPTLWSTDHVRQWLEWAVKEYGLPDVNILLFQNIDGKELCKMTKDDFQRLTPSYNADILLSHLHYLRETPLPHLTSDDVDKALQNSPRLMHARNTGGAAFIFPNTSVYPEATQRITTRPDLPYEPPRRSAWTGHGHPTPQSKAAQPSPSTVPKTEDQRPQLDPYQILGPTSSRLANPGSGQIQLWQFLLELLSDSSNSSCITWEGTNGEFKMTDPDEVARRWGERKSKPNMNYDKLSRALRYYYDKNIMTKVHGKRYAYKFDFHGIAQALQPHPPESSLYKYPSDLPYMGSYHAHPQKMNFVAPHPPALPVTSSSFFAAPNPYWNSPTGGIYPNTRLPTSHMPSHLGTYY
# How it was run: as §1
# ELF1 = ELF1 (Homo sapiens, UniProt P32519 1-619); conditions: protein: recombinant; tags: N-terminal GST; dsDNA, one strand shown
# How it was run: as §1
# EHF = biological target: T5, EHF (Homo sapiens, UniProt Q9NZC4 1-300); conditions: protein: recombinant; tags: N-terminal GST; dsDNA, one strand shown
# T5 sequence: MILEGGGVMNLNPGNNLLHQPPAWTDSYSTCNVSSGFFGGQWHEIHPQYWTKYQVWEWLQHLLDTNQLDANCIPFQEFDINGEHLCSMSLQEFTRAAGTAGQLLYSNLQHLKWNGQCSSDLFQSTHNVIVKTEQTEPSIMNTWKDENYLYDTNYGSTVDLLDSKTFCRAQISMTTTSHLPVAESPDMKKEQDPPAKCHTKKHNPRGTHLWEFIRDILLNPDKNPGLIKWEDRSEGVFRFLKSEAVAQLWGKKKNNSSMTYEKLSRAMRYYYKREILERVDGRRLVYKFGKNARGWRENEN
# How it was run: as §1
# SPI1 = SPI1 (Homo sapiens, UniProt P17947 1-270); conditions: protein: recombinant; tags: N-terminal GST; dsDNA, one strand shown
# How it was run: as §1
# SPIB = SPIB (Homo sapiens, UniProt Q01892 1-262); conditions: protein: recombinant; tags: N-terminal GST; dsDNA, one strand shown
# How it was run: as §1
# ELK3 = biological target: T6, ELK3 (Homo sapiens, UniProt P41970 1-407); conditions: protein: recombinant; tags: N-terminal GST; dsDNA, one strand shown
# T6 sequence: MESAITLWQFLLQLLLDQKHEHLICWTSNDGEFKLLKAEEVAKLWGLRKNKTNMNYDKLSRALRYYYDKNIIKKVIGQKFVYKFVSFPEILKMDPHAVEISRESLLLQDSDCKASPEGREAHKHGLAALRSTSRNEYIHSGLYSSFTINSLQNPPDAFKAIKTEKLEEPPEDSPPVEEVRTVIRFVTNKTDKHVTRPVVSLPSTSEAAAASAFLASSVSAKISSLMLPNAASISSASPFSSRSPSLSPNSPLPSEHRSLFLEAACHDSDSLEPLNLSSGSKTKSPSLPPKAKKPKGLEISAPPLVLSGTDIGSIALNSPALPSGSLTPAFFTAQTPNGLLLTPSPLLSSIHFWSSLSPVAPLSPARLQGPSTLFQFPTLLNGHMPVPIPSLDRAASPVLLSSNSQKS
# How it was run: as §1
# FEV = biological target: T7, FEV (Homo sapiens, UniProt Q99581 1-238); conditions: protein: recombinant; tags: N-terminal GST; dsDNA, one strand shown
# T7 sequence: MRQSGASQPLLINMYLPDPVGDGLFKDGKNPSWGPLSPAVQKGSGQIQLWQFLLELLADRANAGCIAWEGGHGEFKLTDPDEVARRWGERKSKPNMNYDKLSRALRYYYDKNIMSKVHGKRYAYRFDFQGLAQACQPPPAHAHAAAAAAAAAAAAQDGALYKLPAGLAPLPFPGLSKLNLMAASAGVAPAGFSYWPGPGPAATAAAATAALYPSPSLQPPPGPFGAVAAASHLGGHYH
# How it was run: as §1
# ETV5 = ETV5 (Homo sapiens, UniProt P41161 1-510); conditions: protein: recombinant; tags: N-terminal GST; dsDNA, one strand shown
# How it was run: as §1
# HSF1 = HSF1 (Homo sapiens, UniProt Q00613 1-529); conditions: protein: recombinant; tags: N-terminal GST; chain copies: 3; dsDNA, one strand shown
# How it was run: as §1
# SPIC = biological target: T8, SPIC (Homo sapiens, UniProt Q8N5J4 1-248); conditions: protein: recombinant; tags: N-terminal GST; dsDNA, one strand shown
# T8 sequence: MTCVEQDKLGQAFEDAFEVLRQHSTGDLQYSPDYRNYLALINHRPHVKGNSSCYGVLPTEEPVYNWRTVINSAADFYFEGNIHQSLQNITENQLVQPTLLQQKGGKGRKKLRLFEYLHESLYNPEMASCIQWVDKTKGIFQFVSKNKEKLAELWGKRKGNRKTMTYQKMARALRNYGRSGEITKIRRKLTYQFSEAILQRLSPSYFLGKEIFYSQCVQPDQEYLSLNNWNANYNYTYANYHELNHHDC
# How it was run: as §1
# ELF4 = ELF4 (Homo sapiens, UniProt Q99607 1-663); conditions: protein: recombinant; tags: N-terminal GST; dsDNA, one strand shown
# How it was run: as §1
# ELK4 = biological target: T9, ELK4 (Homo sapiens, UniProt P28324-2 1-405); conditions: protein: recombinant; tags: N-terminal GST; dsDNA, one strand shown
# T9 sequence: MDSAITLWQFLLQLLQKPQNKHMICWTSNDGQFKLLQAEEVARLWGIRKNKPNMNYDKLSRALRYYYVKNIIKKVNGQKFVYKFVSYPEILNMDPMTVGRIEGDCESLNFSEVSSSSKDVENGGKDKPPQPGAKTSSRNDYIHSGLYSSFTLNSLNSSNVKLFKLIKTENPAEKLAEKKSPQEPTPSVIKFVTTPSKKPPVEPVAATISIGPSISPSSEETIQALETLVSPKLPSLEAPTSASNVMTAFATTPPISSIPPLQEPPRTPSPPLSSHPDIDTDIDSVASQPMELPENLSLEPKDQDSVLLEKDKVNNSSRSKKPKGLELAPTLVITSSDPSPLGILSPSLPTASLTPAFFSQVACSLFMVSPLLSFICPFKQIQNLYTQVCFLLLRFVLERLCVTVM
# How it was run: as §1
# ETV2 = biological target: T10, ETV2 (Homo sapiens, UniProt O00321 1-342); conditions: protein: recombinant; tags: N-terminal GST; dsDNA, one strand shown
# T10 sequence: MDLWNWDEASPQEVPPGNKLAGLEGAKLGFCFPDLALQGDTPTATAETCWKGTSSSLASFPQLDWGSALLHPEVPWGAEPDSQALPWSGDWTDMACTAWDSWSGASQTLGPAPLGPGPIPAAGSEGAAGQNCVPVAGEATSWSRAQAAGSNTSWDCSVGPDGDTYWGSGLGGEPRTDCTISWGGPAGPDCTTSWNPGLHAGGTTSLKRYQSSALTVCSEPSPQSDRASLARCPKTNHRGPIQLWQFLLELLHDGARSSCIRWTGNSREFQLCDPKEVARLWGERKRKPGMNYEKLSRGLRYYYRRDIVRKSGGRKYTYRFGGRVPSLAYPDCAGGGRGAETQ
# How it was run: as §1
# ELF3 = biological target: T11, ELF3 (Homo sapiens, UniProt P78545 1-371); conditions: protein: recombinant; tags: N-terminal GST; dsDNA, one strand shown
# T11 sequence: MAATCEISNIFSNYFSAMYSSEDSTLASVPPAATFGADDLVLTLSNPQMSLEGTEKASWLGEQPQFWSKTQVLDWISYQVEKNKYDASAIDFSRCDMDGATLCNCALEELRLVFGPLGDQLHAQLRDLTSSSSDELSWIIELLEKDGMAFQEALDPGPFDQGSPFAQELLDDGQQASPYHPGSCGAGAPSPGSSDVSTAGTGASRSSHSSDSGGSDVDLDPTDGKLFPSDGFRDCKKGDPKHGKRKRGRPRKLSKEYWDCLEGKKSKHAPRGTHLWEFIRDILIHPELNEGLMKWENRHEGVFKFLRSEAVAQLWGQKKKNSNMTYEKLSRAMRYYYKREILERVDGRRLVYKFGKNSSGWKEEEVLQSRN
# How it was run: as §1
# CRX = CRX (Homo sapiens, UniProt O43186 1-299); conditions: protein: recombinant; tags: N-terminal GST; dsDNA, one strand shown
# How it was run: as §1
# ETV1 = ETV1 (Homo sapiens, UniProt P50549 1-477); conditions: protein: recombinant; tags: N-terminal GST; dsDNA, one strand shown
# How it was run: as §1
# ETV1, sequence (P50549 whole entry): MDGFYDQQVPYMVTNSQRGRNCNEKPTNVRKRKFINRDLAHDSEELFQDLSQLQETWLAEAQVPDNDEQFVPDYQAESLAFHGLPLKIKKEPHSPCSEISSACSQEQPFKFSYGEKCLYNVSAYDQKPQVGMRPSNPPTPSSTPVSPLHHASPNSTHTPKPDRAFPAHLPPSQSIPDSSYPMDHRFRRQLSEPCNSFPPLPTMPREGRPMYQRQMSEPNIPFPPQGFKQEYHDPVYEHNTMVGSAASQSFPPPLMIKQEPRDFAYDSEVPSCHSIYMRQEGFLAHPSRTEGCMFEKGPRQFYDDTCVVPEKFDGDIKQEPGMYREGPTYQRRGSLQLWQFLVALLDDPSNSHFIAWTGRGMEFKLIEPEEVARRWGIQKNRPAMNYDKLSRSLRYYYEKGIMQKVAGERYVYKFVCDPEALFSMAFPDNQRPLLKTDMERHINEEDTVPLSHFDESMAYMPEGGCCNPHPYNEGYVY
# ELF1, sequence (P32519 whole entry): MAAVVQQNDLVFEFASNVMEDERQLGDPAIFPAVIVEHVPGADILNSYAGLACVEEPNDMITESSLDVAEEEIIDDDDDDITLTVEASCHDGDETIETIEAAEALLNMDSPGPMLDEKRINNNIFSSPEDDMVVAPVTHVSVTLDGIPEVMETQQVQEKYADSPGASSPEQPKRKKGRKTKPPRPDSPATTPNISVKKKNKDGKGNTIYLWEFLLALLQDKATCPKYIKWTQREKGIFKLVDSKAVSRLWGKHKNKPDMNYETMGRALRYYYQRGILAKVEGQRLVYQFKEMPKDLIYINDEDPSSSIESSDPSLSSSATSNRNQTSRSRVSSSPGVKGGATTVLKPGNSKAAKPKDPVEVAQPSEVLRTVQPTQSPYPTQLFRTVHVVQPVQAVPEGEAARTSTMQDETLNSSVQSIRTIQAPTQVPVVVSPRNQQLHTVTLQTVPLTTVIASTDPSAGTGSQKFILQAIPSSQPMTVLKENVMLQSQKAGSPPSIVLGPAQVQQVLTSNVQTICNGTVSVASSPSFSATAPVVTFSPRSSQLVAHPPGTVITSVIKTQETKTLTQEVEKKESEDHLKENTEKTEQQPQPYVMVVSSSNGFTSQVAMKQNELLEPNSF
# CRX, sequence (O43186 whole entry): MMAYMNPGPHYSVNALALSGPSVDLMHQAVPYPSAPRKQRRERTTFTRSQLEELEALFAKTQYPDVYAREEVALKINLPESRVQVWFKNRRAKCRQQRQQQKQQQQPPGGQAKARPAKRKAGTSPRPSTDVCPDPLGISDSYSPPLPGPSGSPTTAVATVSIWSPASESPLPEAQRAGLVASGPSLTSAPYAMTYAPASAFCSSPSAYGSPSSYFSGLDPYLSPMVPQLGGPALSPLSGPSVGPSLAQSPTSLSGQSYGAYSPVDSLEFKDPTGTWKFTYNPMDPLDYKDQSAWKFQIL
# ETV5, sequence (P41161 whole entry): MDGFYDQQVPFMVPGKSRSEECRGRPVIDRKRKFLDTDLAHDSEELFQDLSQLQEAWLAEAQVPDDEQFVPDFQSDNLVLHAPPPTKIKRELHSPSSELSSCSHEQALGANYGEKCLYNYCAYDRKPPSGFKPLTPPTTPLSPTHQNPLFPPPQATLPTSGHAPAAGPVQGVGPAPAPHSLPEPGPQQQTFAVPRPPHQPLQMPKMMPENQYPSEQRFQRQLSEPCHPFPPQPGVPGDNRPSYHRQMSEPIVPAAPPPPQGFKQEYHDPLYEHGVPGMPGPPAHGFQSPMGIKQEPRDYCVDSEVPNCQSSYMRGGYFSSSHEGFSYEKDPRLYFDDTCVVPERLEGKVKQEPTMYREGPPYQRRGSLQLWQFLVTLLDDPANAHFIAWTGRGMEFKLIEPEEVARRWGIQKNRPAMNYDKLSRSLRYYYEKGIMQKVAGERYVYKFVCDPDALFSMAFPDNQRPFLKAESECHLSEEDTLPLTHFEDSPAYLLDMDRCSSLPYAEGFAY
# HSF1, sequence (Q00613 whole entry): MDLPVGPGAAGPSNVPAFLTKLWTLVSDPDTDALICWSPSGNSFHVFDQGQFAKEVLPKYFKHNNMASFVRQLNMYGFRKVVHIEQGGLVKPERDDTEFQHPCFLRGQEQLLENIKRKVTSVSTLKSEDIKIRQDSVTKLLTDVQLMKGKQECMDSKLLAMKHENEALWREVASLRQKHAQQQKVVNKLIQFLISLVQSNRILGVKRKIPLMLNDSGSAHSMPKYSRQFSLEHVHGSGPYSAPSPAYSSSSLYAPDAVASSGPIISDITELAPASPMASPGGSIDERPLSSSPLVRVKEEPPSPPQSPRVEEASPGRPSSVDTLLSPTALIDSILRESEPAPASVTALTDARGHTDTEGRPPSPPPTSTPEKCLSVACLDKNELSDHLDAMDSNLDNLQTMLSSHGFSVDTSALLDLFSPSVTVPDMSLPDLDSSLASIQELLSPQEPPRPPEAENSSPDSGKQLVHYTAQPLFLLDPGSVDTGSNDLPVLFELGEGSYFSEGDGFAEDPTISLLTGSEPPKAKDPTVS
# ELF4, sequence (Q99607 whole entry): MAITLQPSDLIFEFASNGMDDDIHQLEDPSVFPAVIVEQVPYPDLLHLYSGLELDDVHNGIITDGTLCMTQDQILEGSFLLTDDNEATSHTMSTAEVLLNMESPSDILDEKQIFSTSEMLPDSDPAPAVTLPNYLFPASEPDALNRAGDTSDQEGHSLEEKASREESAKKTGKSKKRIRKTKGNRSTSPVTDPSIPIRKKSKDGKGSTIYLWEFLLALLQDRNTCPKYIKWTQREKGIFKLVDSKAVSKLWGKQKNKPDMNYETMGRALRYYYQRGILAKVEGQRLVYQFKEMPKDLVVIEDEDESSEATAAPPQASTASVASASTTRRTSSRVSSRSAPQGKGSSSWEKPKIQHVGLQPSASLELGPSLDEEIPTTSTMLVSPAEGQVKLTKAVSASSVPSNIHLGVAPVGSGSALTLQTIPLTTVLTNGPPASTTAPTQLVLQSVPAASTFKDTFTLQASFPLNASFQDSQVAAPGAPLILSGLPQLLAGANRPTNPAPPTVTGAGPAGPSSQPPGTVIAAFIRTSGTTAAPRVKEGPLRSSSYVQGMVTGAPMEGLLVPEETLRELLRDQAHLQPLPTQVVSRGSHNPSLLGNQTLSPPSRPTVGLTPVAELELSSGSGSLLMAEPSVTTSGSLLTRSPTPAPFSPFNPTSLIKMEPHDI
# SPIB, sequence (Q01892 whole entry): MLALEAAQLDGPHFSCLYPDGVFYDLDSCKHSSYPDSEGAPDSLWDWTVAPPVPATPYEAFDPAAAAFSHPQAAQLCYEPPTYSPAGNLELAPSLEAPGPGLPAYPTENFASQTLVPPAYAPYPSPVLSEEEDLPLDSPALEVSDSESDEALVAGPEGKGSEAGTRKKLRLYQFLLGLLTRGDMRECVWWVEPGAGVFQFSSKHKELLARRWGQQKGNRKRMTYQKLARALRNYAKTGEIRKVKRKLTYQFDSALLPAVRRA
sequence,measurement,setting,value
CCTGCG,binding signal,FLI1,"1.27 fold enrichment (6-mer frequency, TF over GST control)"
same,binding signal,ELK1,"1.34 fold enrichment (6-mer frequency, TF over GST control)"
same,binding signal,GABPA,"1.39 fold enrichment (6-mer frequency, TF over GST control)"
same,binding signal,ERG,"1.27 fold enrichment (6-mer frequency, TF over GST control)"
same,binding signal,ELF1,"1.38 fold enrichment (6-mer frequency, TF over GST control)"
same,binding signal,EHF,"1.31 fold enrichment (6-mer frequency, TF over GST control)"
same,binding signal,SPI1,"1.23 fold enrichment (6-mer frequency, TF over GST control)"
same,binding signal,SPIB,"1.35 fold enrichment (6-mer frequency, TF over GST control)"
same,binding signal,ELK3,"1.22 fold enrichment (6-mer frequency, TF over GST control)"
same,binding signal,FEV,"1.28 fold enrichment (6-mer frequency, TF over GST control)"
same,binding signal,ETV5,"1.27 fold enrichment (6-mer frequency, TF over GST control)"
same,binding signal,HSF1,"1.1 fold enrichment (6-mer frequency, TF over GST control)"
same,binding signal,SPIC,"1.12 fold enrichment (6-mer frequency, TF over GST control)"
same,binding signal,ELF4,"1.32 fold enrichment (6-mer frequency, TF over GST control)"
same,binding signal,ELK4,"1.37 fold enrichment (6-mer frequency, TF over GST control)"
same,binding signal,ETV2,"1.41 fold enrichment (6-mer frequency, TF over GST control)"
same,binding signal,ELF3,"1.23 fold enrichment (6-mer frequency, TF over GST control)"
same,binding signal,CRX,"1.05 fold enrichment (6-mer frequency, TF over GST control)"
same,binding signal,ETV1,"1.39 fold enrichment (6-mer frequency, TF over GST control)"
